Gli-Sufu antag: antagonists of Gli-Sufu signaling | Sufu-KO-LIGHT fibroblasts, Gli luciferase reporter luminescence | inhibition, % at 5 µM | hit rate 0.74% among 340,000 | AID 588413;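 active = inhibition above about 55%, limit read from the data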;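 note: 0% = DMSO-treated cells and 100% = wells with medium but no cells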
NCOA3 inh: human NCOA3 inhibition. Q9Y6Q9. inhibition, % at 3.6 µM. AID 588352. HEK293 GAL4-SRC3 luciferase reporter, luminescence. hit rate 0.17% among 360,000;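 active = inhibition above a per-campaign cutoff, the mean of all compounds plus 3 SD, cut at about 60% in these data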;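 note: 0% = DMSO-treated cells and 100% = gossypol-treated cells at 36 µM; higher means less SRC3-driven luciferase light from the GAL4 reporter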
SRC2 inh: human SRC2 (NCOA2) inhibition; Q15596; HEK293 GAL4-SRC2 luciferase reporter, luminescence; inhibition, % at 9 µM; hit rate 0.17% among 370,000; AID 651957;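 active = inhibition above the mean inhibition of all tested compounds plus 3 SD, set per campaign, cut at about 52% in these data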;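 note: 0% = DMSO treated cells and 100% = cells given Gossypol at 36 µM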
Target sequence (Q15596 whole entry, looked up, the tested form may be a part): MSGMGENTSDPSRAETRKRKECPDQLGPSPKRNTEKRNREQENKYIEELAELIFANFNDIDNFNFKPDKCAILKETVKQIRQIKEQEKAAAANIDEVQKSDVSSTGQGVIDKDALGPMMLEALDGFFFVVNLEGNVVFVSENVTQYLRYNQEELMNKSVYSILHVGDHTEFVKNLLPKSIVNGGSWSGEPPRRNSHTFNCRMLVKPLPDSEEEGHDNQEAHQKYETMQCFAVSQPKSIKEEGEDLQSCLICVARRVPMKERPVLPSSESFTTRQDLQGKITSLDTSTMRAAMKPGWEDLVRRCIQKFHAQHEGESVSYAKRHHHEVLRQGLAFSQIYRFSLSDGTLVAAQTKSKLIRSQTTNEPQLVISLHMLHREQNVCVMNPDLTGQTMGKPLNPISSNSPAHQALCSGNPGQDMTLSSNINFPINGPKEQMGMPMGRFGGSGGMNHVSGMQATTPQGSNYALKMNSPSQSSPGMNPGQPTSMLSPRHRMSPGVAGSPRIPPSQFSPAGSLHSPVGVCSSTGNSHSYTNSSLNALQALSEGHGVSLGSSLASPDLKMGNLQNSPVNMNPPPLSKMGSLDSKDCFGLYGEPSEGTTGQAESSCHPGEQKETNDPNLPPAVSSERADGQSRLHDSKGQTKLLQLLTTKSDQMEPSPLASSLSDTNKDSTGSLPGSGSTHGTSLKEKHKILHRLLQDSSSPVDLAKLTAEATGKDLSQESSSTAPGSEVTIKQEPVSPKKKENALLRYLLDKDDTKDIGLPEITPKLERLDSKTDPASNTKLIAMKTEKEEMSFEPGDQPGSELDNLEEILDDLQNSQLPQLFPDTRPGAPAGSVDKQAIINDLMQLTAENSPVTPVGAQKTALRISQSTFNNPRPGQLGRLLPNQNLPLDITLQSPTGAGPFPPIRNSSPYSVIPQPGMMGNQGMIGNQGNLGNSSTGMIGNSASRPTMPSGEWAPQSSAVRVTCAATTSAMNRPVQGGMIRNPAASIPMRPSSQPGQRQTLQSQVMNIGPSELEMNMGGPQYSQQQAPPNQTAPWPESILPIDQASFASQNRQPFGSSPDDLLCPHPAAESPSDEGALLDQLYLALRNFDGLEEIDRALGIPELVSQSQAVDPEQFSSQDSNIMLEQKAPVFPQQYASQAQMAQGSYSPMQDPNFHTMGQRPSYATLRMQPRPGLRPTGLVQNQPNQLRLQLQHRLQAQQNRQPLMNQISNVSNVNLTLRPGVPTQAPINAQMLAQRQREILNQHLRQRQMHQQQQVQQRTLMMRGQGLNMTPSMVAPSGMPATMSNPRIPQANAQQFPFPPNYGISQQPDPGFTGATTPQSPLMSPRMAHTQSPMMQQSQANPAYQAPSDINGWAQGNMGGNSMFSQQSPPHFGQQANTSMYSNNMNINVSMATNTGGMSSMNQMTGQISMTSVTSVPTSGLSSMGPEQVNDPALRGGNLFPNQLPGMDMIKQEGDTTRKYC
NR2F2 inh: inhibitors of human COUP-TFII (NR2F2); P24468; HEK293T NGFI-A luciferase reporter, luminescence; inhibition, % at 8.6 µM; hit rate 0.7% among 370,000;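 active = inhibition above a per-plate cutoff, mean inhibition of test wells between control levels plus 3 SD, cut at about 38% in these data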;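 note: cells cotransfected with COUP-TFII expression vector driving the NGFI-A reporter; 0% = median of COUP-TF2 test wells and 100% = reporter-only cells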
SRC1 inh: human NCOA1 inhibition. Q15788. hit rate 0.12% among 360,000. inhibition, % at 3.6 µM. HEK293 GAL4-SRC1 luciferase reporter, luminescence;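 active = inhibition above the campaign mean plus 3 SD, with each screening campaign given its own cutoff, cut at about 60% in these data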;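 note: 0% = DMSO treated cells and 100% = gossypol at 36 µM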
LRH-1 inv ag: inverse agonists of human LRH-1 (NR5A2) | HEK293T StAR-luciferase reporter, LRH-1 transfected, 24 h | inhibition, % at 3.6 µM | hit rate 0.13% among 360,000 | AID 602396;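 active = inhibition above the mean inhibition of all tested compounds plus 3 SD, cut at about 73% in these data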;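 note: 0% = DMSO wells and 100% = reporter-only cells lacking LRH-1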
Gal4-VP16 ctr: counter-screen for COUP-TFII antagonists: inhibitors of VP16 | inhibition, % at 8.5 µM | shares compounds with NR2F2 inh | HEK293 Gal4-VP16 luciferase reporter, luminescence | hit rate 25% among 2,500; in the data active = inhibition above about 13%
COUP-TFII conf: confirmation of human COUP-TFII (NR2F2) inhibitors | HEK293 NGFI-A luciferase reporter, luminescence | shares compounds with NR2F2 inh | hit rate 45% among 2,500 | inhibition, % at 8.5 µM;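 active = mean inhibition over three repeats above a set limit taken from the earlier primary screen, cut at about 38% in these data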;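 note: 100% = cells given the luciferase reporter alone without the COUP-TF2 vector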
* marks the source's active call; other numbers are inactive results; x = no result shown. A selection: hits, their analogues and other compounds. The true share with any hit is near 1.2%.

SMILES | Gli-Sufu antag | NCOA3 inh | SRC2 inh | NR2F2 inh | SRC1 inh | LRH-1 inv ag | Gal4-VP16 ctr | COUP-TFII conf
O=C1CCC[C@H]2C[C@H](NCc3ccc(Cl)c(C(F)(F)F)c3)CC[C@]23CCCN13 | x | x | x | -9 | x | x | x | x
Cc1ccc(C)c(NC(=S)N=Nc2c(O)n(C)c3ccc(S(=O)(=O)N4CCOCC4)cc23)c1 | 48 | 3 | -4 | -1 | -15 | -20 | x | x
C=CCOC(=O)N[C@@H](c1coc2ccccc2c1=O)[C@@H](C)/C=C/CC(=O)OC | x | x | 8 | -2 | x | x | x | x
CC1CN(c2ccnc3cc(Cl)ccc23)CCN1C(=O)c1ccc(Cl)cc1 (stereo not drawn) | x | x | x | 50* | x | x | 4 | 16
O=[N+]([O-])c1cccc2ccc(N3CCOCC3)nc12 | -11 | -7 | 17 | -17 | -6 | 1 | x | x
N#Cc1cc2c(nc1SCC(=O)N1CCOCC1)CCCCC2 | 30 | 65* | 23 | 53* | 57 | 59 | 55* | 77*
NC(=S)N/N=C1\CCSc2ccc(Cl)cc21 | 9 | 34 | 14 | 37* | 29 | 23 | -1 | 33
COc1ccc(C(=O)CSc2nnc(Cn3cnc4ccccc43)o2)cc1 | 1 | 16 | 18 | 60* | 2 | 32 | 5 | 41*
CC1=CC2C(C(O)CC3(C)C2CC(C)C32OCOC23COCO3)C2(C)C/C(=C\O)C(=O)C=C12 (stereo not drawn) | 42 | -21 | -48 | 52* | -20 | -11 | 21* | 42*
Cc1noc(C)c1CSc1nc2ccccc2[nH]1 | 14 | -7 | -19 | -13 | 2 | 19 | x | x
Cc1ccc(F)cc1C(=O)N1CCCC(c2nc(-c3cccs3)no2)C1 (stereo not drawn) | x | x | 18 | 11 | x | x | x | x
O=C(NC1CCN(Cc2ccccc2)CC1)c1cccc(S(=O)(=O)Nc2ccc(F)cc2)c1 | 26 | 21 | 16 | 55* | 16 | 24 | 3 | 34
CCOc1ccc(-c2csc(Cn3c(CN4CCN(C)CC4)nc4ccccc4c3=O)n2)cc1 | 17 | 17 | 16 | 39* | -9 | -29 | -11 | 7
CC(C)(C)C(=O)Nc1ccc(NC(=O)c2ccco2)nc1 | 80* | 78* | 82* | 84* | 79* | 75* | 78* | 95*
N/C(=N\OC(=O)c1ccc2ccccc2c1)c1ccccn1 | -3 | -11 | 38 | 45* | -47 | -1 | -174 | -63
O=C(CSc1nc2ccccc2s1)N/N=C/c1ccccc1C(=O)O | -4 | 17 | 22 | 43* | -5 | 24 | -5 | 17
CC(C)(C)c1ccc(C(=O)N2CCCCCC2=O)cc1 | 43 | 51 | 87* | 86* | 44 | 57 | 81* | 76*
O=C(O)c1ccccc1C(=O)Nc1ccc(Oc2ccc3ccccc3c2)cc1 | 1 | 4 | 47 | 66* | -4 | 30 | 9 | 7
O=C(C(=O)N1CCN(S(=O)(=O)c2ccc(F)cc2)CC1)c1cccc(C(F)(F)F)c1 | x | x | -5 | 5 | x | x | x | x
O=C(Nc1nc(-c2cccs2)cs1)c1ccc(S(=O)(=O)N2CCCCC2)cc1 | 7 | 17 | -1 | 28 | -11 | 7 | x | x
Cc1ccc(NC(=O)c2ccc(OCc3c(C)noc3C)cc2)cc1C | -1 | 1 | 8 | 38* | -12 | -1 | -45 | -9
O=C(OCCN1C(=O)c2cccc3c(N4CCOCC4)ccc(c23)C1=O)c1ccccc1Cl | 31 | 22 | 25 | 66* | 15 | 8 | -4 | 23
O=C(NCCN1CCC(n2c(=O)[nH]c3ccccc32)CC1)c1ccc(C(F)(F)F)cc1C(F)(F)F | x | x | 11 | 44* | x | 35 | 4 | 19
O=C(c1ccc2c3c(cccc13)CC2)C1CCCN(Cc2ccncc2)C1 (stereo not drawn) | 9 | 8 | 13 | 53* | 12 | 15 | 19* | 30
CC(C)(C)[C@H]1C=C(C(=O)Nc2ccccc2)O[C@@H](OCCCCO)C1 | -9 | 39 | 30 | 63* | 32 | 51 | -28 | 16
CCOC(=O)c1ccc(N2C(=O)c3n[nH]c(C)c3C2c2ccco2)cc1 (stereo not drawn) | 4 | 2 | -15 | -4 | -2 | -4 | x | x
C=CCn1c(SCc2ccc(C(=O)Nc3nccs3)cc2)nnc1-c1ccc(C)c(Cl)c1 | 21 | 19 | 22 | 40* | -4 | 0 | -12 | 21

Screening data deposited in PubChem by several laboratories.
